Source: PubChem BioAssay
The list is not random: actives were taken first. Their share in the collection is about 4.4%.
D1 ag: human D1 receptor agonism. HEK293 T-REx D1 cells, calcium flux, agonist mode. activation, % at 2 µM. actives 1% (n = 360,000). AID 504660
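Inducible HEK293 T-REx D1 cells, force-coupled to calcium signalling, were plated at 4000 cells/well with tetracycline and held overnight at 30 C. After no-wash calcium dye loading, compound-evoked calcium rise over 180 s flagged agonists.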
USP1 inh: blocks the human USP1/UAF1 deubiquitinase complex. actives 0.23% (n = 390,000). Potency, µM (titrated, usually from 57.1 µM), actives largely listed as inhibitors. recombinant USP1/UAF1, Ub-Rhodamine cleavage fluorescence. O94782; active = well fitted inhibition curve with a large enough effect; inconclusive = small, poorly fitted or top-dose-only effect; inactive = no such curve, though single readings can be large or run the other way; note: nearly all actives have a fitted effect of over 60% in size
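USP1/UAF1 complex at 1 nM was preincubated with compound for 15 min at room temperature, then Ub-Rho substrate (150nM final) was added. Fluorescence (480/540 nm) was read kinetically, 6 reads every 60 seconds.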
TRHR PAM: TRH receptor (human) allosteric enhancement; TRHR cells, fluo-8 calcium fluorescence, EC20 TRH enhancement; enhancement, % at 2 µM; actives 0.66% (n = 360,000); in the data active = enhancement above about 30%
Target sequence (P34981 whole entry, looked up): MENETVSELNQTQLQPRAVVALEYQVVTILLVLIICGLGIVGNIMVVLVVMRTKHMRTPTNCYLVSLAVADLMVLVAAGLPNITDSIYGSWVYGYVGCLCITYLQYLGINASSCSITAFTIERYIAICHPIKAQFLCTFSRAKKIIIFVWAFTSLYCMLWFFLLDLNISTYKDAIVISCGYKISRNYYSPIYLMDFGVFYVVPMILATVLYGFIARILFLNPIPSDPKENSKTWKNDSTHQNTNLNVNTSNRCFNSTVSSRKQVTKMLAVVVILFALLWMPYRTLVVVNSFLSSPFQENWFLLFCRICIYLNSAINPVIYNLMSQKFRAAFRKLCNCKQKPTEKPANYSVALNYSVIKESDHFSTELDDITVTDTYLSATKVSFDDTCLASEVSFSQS
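Enhancer read-out: after compound pinning and an initial kinetic agonist-mode read, an EC20 of TRH (10 nM final) was injected and fluo-8 calcium signal (Ex 480/Em 530) followed at 1 s/cycle for 100 cycles in TRHR-expressing cells.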
D1 antagonist: blocks dopamine activation of the human D1 receptor; actives 3.2% (n = 360,000); HEK293 TREx D1 cells, calcium flux, dopamine EC80; stronger effect = lower value; activity change, negative = inhibition, % at 10 µM; in the data active = activity change below about -30%
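Inducible Hek293 Trex D1 cells (tetracycline, overnight, 30 C). Calcium dye 30–90 min RT. Antagonist mode: EC80 dopamine added after 180 s compound read.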
D1 potentiator: enhances dopamine response at the human D1 receptor; AID 504651; potentiation, % at 10 µM; P21728; HEK293 TREx D1 cells, calcium flux, dopamine EC20 potentiation; actives 0.036% (n = 360,000); in the data active = potentiation above about 30%
TRHR agonist: agonists of human TRH receptor. activation, % at 2 µM. AID 493084. P34981. actives 0.18% (n = 360,000). TRHR cells, calcium flux fluo-8, FDSS agonist mode
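Fluo-8-loaded TRHR cells; 10 s baseline, compound added, kinetic Ca2+ fluorescence read 1/s, agonist mode.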
Numbers stand for hits; ! = a repeat was not active. Cut-off read from the data, not from the text of the source, unless noted: active = activation above about 30%; inactive = the rest.

For CCOC(=O)c1c(C)[nH]c(C)c1S(=O)(=O)N1CCC(C(=O)Nc2ccc(C)cn2)CC1 the results were D1 ag inactive, USP1 inh inactive, TRHR PAM inactive, D1 antagonist inactive, D1 potentiator inactive and TRHR agonist inactive.
Screening CCOC(=O)C1CCN(S(=O)(=O)c2ccc3[nH]c(=O)oc3c2)CC1 returned D1 ag inactive, USP1 inh inactive, TRHR PAM inactive, D1 antagonist inactive, D1 potentiator inactive and TRHR agonist inactive.
CN(C)c1ccc(/C=C2\SC(=O)N(CC(O)Cn3c4ccccc4c4ccccc43)C2=O)cc1 (configuration not stated) was read as D1 ag 46, USP1 inh 13µM, TRHR PAM inactive, D1 antagonist inactive, D1 potentiator inactive and TRHR agonist inactive.
Screening O=C(Nc1ncc([N+](=O)[O-])s1)c1cccc([N+](=O)[O-])c1 returned D1 ag 31.7, USP1 inh inactive, TRHR PAM inactive, D1 antagonist inactive, D1 potentiator inactive and TRHR agonist inactive.
For COC(=O)c1ccc(NC(=O)CCS(=O)(=O)c2ccc(Br)s2)cc1 the results were D1 ag inactive, USP1 inh inactive, TRHR PAM inactive, D1 antagonist -52!, D1 potentiator inactive and TRHR agonist inactive.
For O=C(Oc1ccc2ccccc2c1Br)N1CCCCCC1 the results were D1 ag inactive, USP1 inh inconclusive, TRHR PAM inactive, D1 antagonist inactive, D1 potentiator inactive and TRHR agonist inactive.
O=C(CN1C(=O)COc2ccccc21)NCCN1CCOCC1 was read as D1 ag inactive, USP1 inh inactive, TRHR PAM inactive, D1 antagonist inactive, D1 potentiator inactive and TRHR agonist inactive.
Screening O=[N+]([O-])c1ccc(CN2CCN(Cc3c[nH]c4ccccc34)CC2)cc1 returned D1 ag inactive, USP1 inh inactive, TRHR PAM inactive, D1 antagonist -72, D1 potentiator inactive and TRHR agonist inactive.
Screening COc1ccc(C(=O)/C=C/C(=O)N(Cc2ccccc2)C(C(=O)NC2CCCCC2)c2ccncc2)c(O)c1 (configuration not stated) returned D1 ag inactive, USP1 inh inactive, TRHR PAM inactive, D1 antagonist inactive, D1 potentiator inactive and TRHR agonist inactive.
CCCN1C(=O)C(Cc2nc3ccccc3c(=O)n2-c2ccc(OC)cc2)c2cc(C)ccc21 (configuration not stated) was read as D1 ag inactive, USP1 inh inactive, TRHR PAM inactive, D1 antagonist inactive, D1 potentiator inactive and TRHR agonist inactive.
COC(=O)c1cc(CNC(=O)c2ccc(S(=O)(=O)N(C)c3ccccc3)cc2)ccc1OC was read as D1 ag inactive, USP1 inh inactive, TRHR PAM inactive, D1 antagonist -68.1, D1 potentiator inactive and TRHR agonist inactive.
Screening COC(=O)c1sccc1NC(=O)Nc1ccccc1OC returned D1 ag inactive, USP1 inh inactive, TRHR PAM inactive, D1 antagonist -80.0, D1 potentiator inactive and TRHR agonist inactive.
Screening Cc1[nH]c2ccccc2c1C(=O)C(=O)N1CC=C(c2ccccc2)CC1 returned D1 ag inactive, USP1 inh inactive, TRHR PAM inactive, D1 antagonist -37.4, D1 potentiator inactive and TRHR agonist inactive.
`C=CCc1cccc2cc(-c3nc4ccc(C)cc4[nH]3)c(=O)oc12` gave D1 ag 66, USP1 inh inactive, TRHR PAM inactive, D1 antagonist -42, D1 potentiator inactive and TRHR agonist inactive.
`CC(C)c1ccc(NC(=O)C2CCCN2S(=O)(=O)c2ccccc2F)cc1` (configuration not stated) gave D1 ag inactive, USP1 inh inactive, TRHR PAM inactive, D1 antagonist -34, D1 potentiator inactive and TRHR agonist inactive.
`Cc1ccc(S(=O)(=O)N2CCN(c3nc(-c4ccc(F)cc4)nc4cc(Cl)ccc34)CC2)cc1` gave D1 ag inactive, TRHR PAM inactive, D1 antagonist inactive, D1 potentiator inactive and TRHR agonist inactive.
`COc1cc(CN(CCN(C)C)Cc2ccccc2)ccc1OCc1ccccc1` gave D1 ag inactive, USP1 inh inactive, TRHR PAM inactive, D1 antagonist -75.6, D1 potentiator inactive and TRHR agonist inactive.
For COc1ccc(N2CCN(C(CNC(=O)c3ccc(C)cc3)c3ccc4c(c3)OCO4)CC2)cc1 (configuration not stated) the results were D1 ag inactive, USP1 inh inactive, TRHR PAM inactive, D1 antagonist inactive, D1 potentiator inactive and TRHR agonist inactive.
Screening O=C(Nc1cnn(Cc2ccc(Cl)cc2Cl)c1)c1noc2c1CCc1ccccc1-2 returned D1 ag inactive, USP1 inh inconclusive, TRHR PAM inactive, D1 antagonist inactive, D1 potentiator inactive and TRHR agonist 35.
For CC(C)(CNC(=S)NCCc1ccccc1)CNC(=S)NCCc1ccccc1 the results were D1 ag inactive, USP1 inh inactive, TRHR PAM inactive, D1 antagonist -30, D1 potentiator inactive and TRHR agonist inactive.
Screening CCOc1ccc(-n2c(SCc3ccccc3)nc3c([nH]c4ccccc43)c2=O)cc1 returned D1 ag inactive, USP1 inh inactive, TRHR PAM inactive, D1 antagonist inactive, D1 potentiator inactive and TRHR agonist inactive.
`COc1ccc(/C=N/NC(=O)CCC(=O)Nc2ccccc2)cc1OC` gave D1 ag inactive, USP1 inh inactive, TRHR PAM inactive, D1 antagonist inactive, D1 potentiator inactive and TRHR agonist inactive.
COCCOCCn1c(/C=C/c2ccccc2)nc2ccccc21 was read as D1 ag inactive, USP1 inh inconclusive, TRHR PAM inactive, D1 antagonist inactive, D1 potentiator inactive and TRHR agonist inactive.
For O=C(CNC(=O)Cc1ccccc1)NCc1cccc(C(F)(F)F)c1 the results were D1 ag inactive, USP1 inh inactive, TRHR PAM inactive, D1 antagonist inactive and TRHR agonist inactive.
O=C(Nc1ccccc1)Nc1ccccc1Br was read as D1 ag inactive, USP1 inh inconclusive, TRHR PAM inactive, D1 antagonist inactive, D1 potentiator inactive and TRHR agonist inactive.
For CCc1ccc(NC(=O)CSc2c(C)cnc3c2c(=O)n(C)c(=O)n3C)cc1 the results were D1 ag inactive, USP1 inh inactive, TRHR PAM inactive, D1 potentiator inactive and TRHR agonist inactive.
For CCN1CCN(CCCNC(=O)c2ccc3nc(Cc4ccccc4)oc3c2)CC1 the results were D1 ag inactive, USP1 inh inactive, TRHR PAM inactive, D1 antagonist inactive, D1 potentiator inactive and TRHR agonist inactive.
`O=C(NCc1ccccc1Cl)c1ccc(CS(=O)(=O)c2ccc(Br)cc2)o1` gave D1 ag 45.7, USP1 inh inactive, TRHR PAM 39.8, D1 antagonist inactive, D1 potentiator inactive and TRHR agonist inactive.
